Only some compounds are listed: those with a hit (about 13% of all), similar ones and a draw of the others.
FMDV antiviral = blocks foot and mouth disease virus. FMDV antiviral cell-based qHTS. Potency, µM (series often up to 57.9 µM), for inactives: top-dose activity change, negative = inhibition, usual class: inhibitors. hit rate 1.2% among 410,000. AID 1159524; calls by dose curve; tested in HEK293T cells; further: read-out not given here; potency means the concentration at half of the fitted maximal effect; on the % scale 0 is the no-effect control and ±100 the full control effect; nearly all actives have a fitted effect of over 45% in size
Cycloheximide cs = counter-screen hit for Shiga toxin inhibitors, cycloheximide; max response, %; cell reporter, cycloheximide protein synthesis inhibition counterscreen; hit rate 12% among 300,000; in the data active means max response mostly above about 13%, no sharp cut-off; inactive means mostly below about 14%; further: read at 38.3 µM for the half of the compounds with a filed dose; 0% is about no effect
MARV entry inh = Marburg virus entry inhibition; Marburg virus pseudotyped entry inhibition, cell reporter; Potency, µM (highest dose often 37.8 µM), inactives show at the top dose activity change, negative = inhibition, hits mostly inhibitors; hit rate 1.8% among 300,000; AID 540276; calls by dose curve; tested in HEK293 cells; further: potency means the concentration at half of the fitted maximal effect; on the % scale 0 is the no-effect control and ±100 the full control effect
Shiga toxin inh = blocks Shiga toxin action in Vero cells; Vero cells, Shiga toxin protein synthesis inhibition reporter; inhibition, % at 38.7 µM; hit rate 9.2% among 290,000; AID 2315; in the data active means inhibition mostly above about 28%, no sharp cut-off; inactive means mostly below about 43%; further: 0% is about no effect
HCV inhibitor = HCV inhibition | Huh7.5.1 HCVcc-Cre infection, luciferase reporter, 44 h | Potency, µM (titrated, usually from 41.8 µM), for the others: top-dose activity change, negative = inhibition, actives largely listed as inhibitors | hit rate 3.4% among 340,000 | AID 651820; active means well fitted inhibition curve with a large enough effect; inconclusive means small, poorly fitted or top-dose-only effect, or another doubt; inactive means no such curve, though single readings can be large or run the other way; further: potency means the concentration at half of the fitted maximal effect; on the % scale 0 is the no-effect control and ±100 the full control effect
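1,000 cells/well; 4 h culture; + compound; + HCVcc-Cre (~0.5 moi); 44 h; luciferase substrate, RT 15 min; read 15 sec.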
Lassa entry inh = Lassa virus entry inhibition | Potency, µM (doses to about 37.9 µM), for the others: at the top dose activity change, negative = inhibition, actives largely listed as inhibitors | hit rate 1.2% among 300,000 | Lassa virus pseudotype entry inhibition, cell reporter | AID 540256; calls by dose curve; tested in HEK293 cells; further: potency means the concentration at half of the fitted maximal effect; on the % scale 0 is the no-effect control and ±100 the full control effect; nearly all actives have a fitted effect of over 50% in size
* marks the source's active call; other numbers are inactive results; u = inconclusive; x = no result shown; [ ] = dose if it differs, or a comment.

SMILES	FMDV antiviral	Cycloheximide cs	MARV entry inh	Shiga toxin inh	HCV inhibitor	Lassa entry inh
Cc1csc2nc(CSc3ccc(Cl)cc3)cn12	-7%	49*	u	79*	8%	u
C/C(=N\NC(=O)c1sccc1-n1cccc1)c1cccs1	-4%	19	-2%[46.1 µM]	54*	-3%	-4%[46.1 µM]
Nc1c(-c2ccccc2)cnc2c(-c3ccccc3)cnn12	-7%	52*	x	130*	9%	x
Cc1ccc(C(=O)c2c3ccc([N+](=O)[O-])cc3[n+]([O-])n2CCCC(N)=O)cc1	16%	x	x	x	10µM*	x
CCn1cc(C(=O)Nc2ccc(F)c(F)c2)cn1	39%	11*	22%	60*	9%	-12%
C[n+]1nc(Nc2cccc(F)c2)sc1-c1ccc(C(=O)O)cc1	x	-3	x	17	x	x
COc1ccc2c(c1)c(CC(=O)Nc1c(C)cccc1C)c(C)n2C(=O)c1ccc(Cl)cc1	u	x	-16%[46.1 µM]	x	x	0%[46.1 µM]
Cc1cc(=O)n2[nH]c(-c3ccc(Cl)cc3)cc2n1	-6%	36*	u	82*	17%	9%
Cc1ccc(-n2ncc3c(Nc4c(C)n(C)n(-c5ccccc5)c4=O)ncnc32)c(C)c1	x	4	5%	-2	8%	8%
CCC(=O)Nc1ccc(C(=O)c2ccccc2)cc1	32%	20*	24%	35	-7%	12%
Nc1c(C(=O)Nc2ccc(C(F)(F)F)cc2)sc2nc(-c3cccs3)ccc12	31%	x	11%[46.1 µM]	x	x	7%[46.1 µM]
O=C1C(Nc2ccccc2)=CC(c2ccc(Br)cc2)N1c1ccccc1 (centres undefined)	-1%	x	2%[46.1 µM]	x	x	u
O=c1oc2c(O)c(O)cc3c(=O)oc4c(O)c(O)cc1c4c23	-24%	-2	4.1µM*	-6	-8%[8.37 µM]	u
COc1ccccc1NC(=O)CC1Nc2ccccc2NC1=O (centres undefined)	-6%	4	-8%	19	10µM*	-1%
CCOc1cc(/C=N\NC(=O)c2ccc(NC(=O)C(C)(C)C)cc2)ccc1OC(=O)c1ccc(C)cc1	-1%	-3	34%	-8	22%	u
CN1CCN(c2ccc(C(=O)c3ccc(F)cc3)cc2)CC1	34%	15	u	111*	-30%	-14%
O=C(NCC1CCCCC1)c1cc(S(=O)(=O)N2CCCCC2)ccc1Cl	-22%	x	x	x	u	x
COc1ccc(C(=O)N2CCC(C(=O)Nc3ccc4c(c3)OCCO4)CC2)cc1	u	48*	11%	43	-15%	13%
CCN(c1ccccc1)S(=O)(=O)c1ccc(Cl)c(NC(=O)CNC(C)c2ccccc2)c1 (centres undefined)	-28%	x	u	x	u	u
CCOC(=O)c1c(NC(N)=O)sc(C)c1C	-17%	0	1%	3	0.89µM*	-9%
CCSc1nc(N)c2c3c(sc2n1)CCC3	22%	21*	17%	61*	-8%	8%
c1ccc(OCCSc2nc3ccccc3[nH]2)cc1	22%	26*	3%	21*	-9%	u
Cc1cc(NC(=O)Cn2nc3c(cc2=O)CCCC3)ccc1Br	-20%	-2	19%	12	-8%	-16%
Cc1ccc(NC(=O)C(=O)N2CCCC2)cc1Cl	66%	39*	20%	116*	8%	u
O=C(NCCC1=CCCCC1)c1cnc2n(c1=O)CCS2	61%	41*	2%	41*	-36%	-9%
SMILES	FMDV antiviral	Cycloheximide cs	MARV entry inh	Shiga toxin inh	HCV inhibitor	Lassa entry inh
CN1C(=O)C(=Cc2ccc(OCC(=O)Nc3ccccc3)cc2)C(=O)N(C)C1=O	26%	50*	3%	75*	-8%	-11%
Cc1occc1-c1nnc(SCc2cc(=O)n3cc(Br)ccc3n2)n1C	-21%	-5	-1%	-7	4%	u
CSc1nc(C(=O)NCc2nc(-c3cccc(NC(=O)c4ccc(C)s4)c3)oc2C)cs1	30%	x	x	x	x	x
Cc1ccc(C)c(-c2nn(-c3cc(N4CCN(CCO)CC4)ccc3[N+](=O)[O-])c(=O)c3ccccc23)c1	-28%	-4	u	-7	-12%	u
O=C(c1ccc(-c2ccc([N+](=O)[O-])cc2)o1)N1CCN(S(=O)(=O)c2cccs2)CC1	u	x	-9%	x	8%	-12%
CCOC(=O)c1cc2c(C)[nH]c(C)c2cc(C(=O)OCC)c1=O	-7%	-3	9%[46.1 µM]	0	12%	7%[46.1 µM]
Cc1ccc2c(CN(C)Cc3cccc(F)c3)cc(=O)oc2c1	24%	30*	x	88*	-13%	x
C=CC1CN2CCC1CC2C(O)c1ccnc2ccccc12 (centres undefined)	-24%	x	x	x	-4%	x
CC(=O)c1ccc(N2CCN(c3ncnc4onc(C)c34)CC2)cc1	u	x	x	x	x	25%[46.1 µM]
CC(=O)Oc1cc(C(=O)OCC(=O)N2CCc3ccccc3C2)cc(OC(C)=O)c1OC(C)=O	-2%	x	u	x	-20%	u
Cc1cc(C)n2nc(C(=O)Nc3ccc4c(c3)OCO4)nc2n1	5%	32*	16%[46.1 µM]	61*	-8%	u
CC(C)COc1ccc(-c2nn(-c3ccccc3)cc2/C=C2/SC(=S)N(CC(=O)O)C2=O)cc1	-27%	0	x	-4	11%	x
Cc1cc(O)c(-c2cc(C(=O)Nc3ccc(S(=O)(=O)N4CCOCC4)cc3)[nH]n2)cc1C	u	-2	u	2	u	u
Cc1ccc(-n2nc(C)c3c(C)c(CCC(=O)NCc4ccccc4Cl)c(C)nc32)cc1C	-7%	x	-1%[46.1 µM]	x	x	5%[46.1 µM]
CCOC(=O)c1ccc(NC(=O)C2COc3ccccc3O2)cc1 (centres undefined)	15%	-2	3%	x	8%	-5%
CCOc1ccc(CCNC(=O)COC(=O)Cn2nc(C)c([N+](=O)[O-])c2C)cc1OCC	1%	x	-14%	x	-2%[8.37 µM]	2%[46.1 µM]
Nc1c(Cl)cc(-c2csc(N3CCCC3c3nc4cc(Cl)c(Cl)cc4n3CCCO)n2)cc1Cl (centres undefined)	8%	x	x	x	2µM*	x
Cn1cnc([N+](=O)[O-])c1Nc1cccc(O)c1	12%	-1	21%	-10	11%	0%
CCOc1ccc(NC(=O)COc2cccc3cccnc23)cc1S(=O)(=O)N1CCCC1	-10%	x	x	x	x	x
Cn1ccsc1=NC(=O)c1ccccc1OC(F)F	0%	9	19%[46.1 µM]	-22	9%	5%[46.1 µM]
COc1ccc(-c2noc(N3CCCC(C(=O)Nc4ccc(F)cc4F)C3)n2)cc1 (centres undefined)	-11%	14*	x	23*	u	x
COc1ccccc1/C=C/c1nc(C#N)c(N2CCCCC2)o1	11%	x	-29%[46.1 µM]	x	x	u
Cc1cc(C)n(CC(O)COc2ccccc2C(=O)Nc2ccccc2)n1 (centres undefined)	-25%	-3	-1%	-3	2%	0%
O=C(NC1CCCC1)c1ccc(CN2CCOCC2)cc1	22%	14	0%	36	12%	18%
CCCNC(=O)C1CC(=O)N(c2ccc(OCc3ccc(Cl)cc3)cc2)C1 (centres undefined)	-1%	27*	u	x	u	u
CNC(=O)CSc1nc(N)c2c3c(sc2n1)CCC3	22%	9	15%	2	-6%	7%
Cc1c(CCNC(=O)c2ccc(C(C)(C)C)cc2)sc2nc(-c3ccc(F)cc3)nn12	-1%	x	x	x	x	1%[46.1 µM]
CC(C)(C)c1ccc(C(=O)Oc2ccc3c(c2)OCC3=O)cc1	29%	54*	-1%	86*	3%	-29%

Screening results from PubChem BioAssay.
